Measured values as given in PubChem BioAssay AID1159580 (chemical genetic matrix, 2015).
“And” between values parts separate entries of the source, which are not always exact repeats. Equal entries are not always repeated. Screen size: about 5,500 compounds; about 2,000 (36%) were called active. Roughly 18% stayed inconclusive and do not appear here. No stated cut-off is given here; in the data, active means normalized growth mostly below about 0.91 (no sharp cut-off); inconclusive means no clear call, values can overlap the other calls; inactive means mostly above about 0.92. This is one part of the list.

Assay: chemical genetic growth profiling, strain panel (AID 1159580);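 further: tested at 20 µM; growth read once vehicle control cultures reached saturation at 30 °C; 1 = growth at the plate median or of vehicle wells; lower values mean less growth of the strain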
Settings: S. cerevisiae deletion strains, growth OD

Measured: normalized growth

O=C(O)c1cc(O)c(O)c(O)c1
inactive: locus YAL021C, strain ccr4, active compounds read low 1.05 | locus YAL026C, strain drs2, active compounds read low 1.03 | locus YAL030W, strain snc1, active compounds read low 1.02 | locus YBL061C, strain skt5, active compounds read low 1.03 | locus YBR009C, strain hhf1, active compounds read low 1.02 | locus YBR021W, strain FUR4, active compounds read low 1.03 | locus YBR023C, strain chs3, active compounds read low 1.04 | locus YBR171W, strain sec66, active compounds read low 1.03 | locus YBR229C, strain ROT2, active compounds read low 1.03 | locus YBR231C, strain swc5, active compounds read low 1.01 | locus YBR279W, strain paf1, active compounds read low 1.02 | locus YCL011C, strain gbp2, active compounds read low 1.02 | locus YCL016C, strain dcc1, active compounds read low 1.04 | locus YCL029C, strain bik1, active compounds read low 1.07 | locus YCL069W, strain vba3, active compounds read low 1.01 | locus YCR088W, strain abp1, active compounds read low 1.02 | locus YDL005C, strain med2, active compounds read low 1.02 | locus YDL035C, strain GPR1, active compounds read low 1.07 | locus YDL040C, strain nat1, active compounds read low 1.02 | locus YDL074C, strain BRE1, active compounds read low 1.14 | locus YDL101C, strain DUN1, active compounds read low 1.03 | locus YDL185W, strain tfp1, active compounds read low 1.03 | locus YDL192W, strain arf1, active compounds read low 1.03 | locus YDR001C, strain nth1, active compounds read low 1.01 | locus YDR069C, strain doa4, active compounds read low 1.01 | locus YDR101C, strain arx1, active compounds read low 0.996 | locus YDR137W, strain rgp1, active compounds read low 1.13 | locus YDR150W, strain NUM1, active compounds read low 1.03 | locus YDR159W, strain sac3, active compounds read low 0.987 | locus YDR162C, strain NBP2, active compounds read low 1.04 | locus YDR195W, strain ref2 0.996 | locus YDR297W, strain sur2, active compounds read low 1.02 | locus YDR318W, strain mcm21, active compounds read low 1.04 | locus YDR334W, strain swr1, active compounds read low 1.04 | locus YDR335W, strain msn5, active compounds read low 1.02 | locus YDR388W, active compounds read low 1.02 | locus YDR392W, strain spt3, active compounds read low 0.993 | locus YDR502C, strain sam2, active compounds read low 1.04 | locus YEL003W, strain gim4, active compounds read low 0.996 | locus YEL037C, strain rad23, active compounds read low 1.02 | locus YEL061C, strain CIN8 (second series), active compounds read low 1.02 | locus YEL061C, strain CIN8, active compounds read low 1.03 | locus YER015W, strain faa2, active compounds read low 1 | locus YER016W, strain bim1, active compounds read low 1.04 | locus YER110C, active compounds read low 1.02 | locus YER111C, strain swi4, active compounds read low 1.02 | locus YER155C, strain BEM2 (second series), active compounds read low 1.08 | locus YER155C, strain BEM2, active compounds read low 1.03 | locus YER167W, strain BCK2, active compounds read low 1.03 | locus YFR010W, strain ubp6, active compounds read low 0.998 | locus YGL078C, strain dbp3, active compounds read low 1.03 | locus YGL086W, strain mad1, active compounds read low 1.03 | locus YGL167C, strain pmr1, active compounds read low 1.02 | locus YGL173C, strain kem1, active compounds read low 0.994 | locus YGL227W, strain vid30, active compounds read low 1.02 | locus YGL240W, strain doc1, active compounds read low 1.01 | locus YGL248W, strain PDE1, active compounds read low 1.08 | locus YGL253W, strain hxk2, active compounds read low 1.03 | locus YGR078C, strain PAC10, active compounds read low 1.04 | locus YGR135W, strain pre9, active compounds read low 1.07 | locus YGR252W, strain gcn5, active compounds read low 1.07 | locus YHR013C, strain ard1, active compounds read low 1.04 | locus YHR027C, strain rpn1, active compounds read low 1.01 | locus YHR030C, strain SLT2, active compounds read low 0.966 | locus YHR079C, strain IRE1 (second series), active compounds read low 1.03 | locus YHR079C, strain IRE1, active compounds read low 0.969 | locus YHR094C, strain hxt1, active compounds read low 1.02 | locus YHR129C, strain ARP1, active compounds read low 1.05 | locus YHR142W, strain chs7, active compounds read low 1.03 | locus YHR200W, strain rpn10, active compounds read low 1.02 | locus YIL066C, strain RNR3, active compounds read low 1.05 | locus YIL073C, strain SPO22, active compounds read low 1.23 | locus YIL125W, strain kgd1, active compounds read low 1.02 | locus YIR030C, strain dcg1, active compounds read low 1.05 | locus YJL092W, strain hpr5, active compounds read low 1.03 | locus YJL095W, strain BCK1 (second series), active compounds read low 1.03 | locus YJL095W, strain BCK1, active compounds read low 1.12 and 0.981 | locus YJL115W, strain asf1, active compounds read low 1.02 | locus YJL129C, strain trk1, active compounds read low 1.08 | locus YJL134W, strain LCB3, active compounds read low 1.03 | locus YJL154C, strain vps35, active compounds read low 1.03 | locus YJL164C, strain tpk1, active compounds read low 1.01 | locus YJL166W, strain qcr8, active compounds read low 1.04 | locus YJL168C, strain set2, active compounds read low 1.02 | locus YJL187C, strain SWE1 (second series), active compounds read low 1.07
